# Test results taken from publication PMC7862700, “An all-to-all approach to the identification of sequence-specific readers for epigenetic DNA modifications on cytosine”.
# Experiments:
# Experiment in all cases: DAPPL (digital affinity profiling via proximity ligation, sequencing); 10 mM Tris-HCl pH 7.5, 50 mM NaCl, 1 mM DTT, 4% glycerol, room temperature, 30 min; GST-TFs on glutathione beads, 16-mer random dsDNA library, 0.1% formaldehyde crosslink after washing; high values mean tight binding
# Settings in all cases: protein: recombinant; tags: N-terminal GST; dsDNA, one strand shown
# [1] = target: T1, FLI1 (Homo sapiens, UniProt Q01543 1-452)
# T1 sequence: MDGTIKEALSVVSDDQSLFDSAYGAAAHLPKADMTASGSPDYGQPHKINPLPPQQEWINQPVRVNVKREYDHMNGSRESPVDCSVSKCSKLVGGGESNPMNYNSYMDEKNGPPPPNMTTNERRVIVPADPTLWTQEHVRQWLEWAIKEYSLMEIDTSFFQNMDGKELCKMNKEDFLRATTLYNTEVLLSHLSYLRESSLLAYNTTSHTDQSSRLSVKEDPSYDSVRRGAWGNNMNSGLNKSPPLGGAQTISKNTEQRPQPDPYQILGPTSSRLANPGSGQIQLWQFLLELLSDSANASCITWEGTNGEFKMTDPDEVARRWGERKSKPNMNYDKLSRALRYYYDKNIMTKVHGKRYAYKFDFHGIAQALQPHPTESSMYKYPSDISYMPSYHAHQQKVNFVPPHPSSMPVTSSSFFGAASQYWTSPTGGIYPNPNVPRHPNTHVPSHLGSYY
# How it was run: (§1)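 Human transcription factors carrying a GST fusion were produced in yeast, bound to glutathione beads, tagged with DNA barcodes and pooled together with a tag-only sample. Each pool was held with 200 nmole of a random double-stranded 16-mer DNA library in Tris/NaCl/DTT/glycerol buffer for 30 min at room temperature, then washed, crosslinked in 0.1% formaldehyde, proximity-ligated with BsaI/T4 ligase (1 h, 37 °C), PCR-amplified and sequenced on an Illumina NextSeq500. Binding signal is the read frequency of each hexamer for a given factor divided by its frequency in the tag-only sample.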
# [2] = target: T2, ELK1 (Homo sapiens, UniProt P19419 1-428)
# T2 sequence: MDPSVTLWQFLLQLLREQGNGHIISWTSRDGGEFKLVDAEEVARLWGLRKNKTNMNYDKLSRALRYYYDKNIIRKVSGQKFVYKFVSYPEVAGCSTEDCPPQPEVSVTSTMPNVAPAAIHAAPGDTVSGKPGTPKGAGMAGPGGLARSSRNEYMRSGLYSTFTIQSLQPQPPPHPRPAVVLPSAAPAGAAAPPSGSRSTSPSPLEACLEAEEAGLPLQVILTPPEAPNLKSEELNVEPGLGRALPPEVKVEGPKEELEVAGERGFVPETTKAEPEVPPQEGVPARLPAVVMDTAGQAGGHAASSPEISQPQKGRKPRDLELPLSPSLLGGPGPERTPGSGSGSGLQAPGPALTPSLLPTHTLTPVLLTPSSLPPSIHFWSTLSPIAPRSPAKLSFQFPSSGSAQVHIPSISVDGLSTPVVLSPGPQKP
# How it was run: as §1
# [3] = target: T3, GABPA (Homo sapiens, UniProt Q06546 1-454)
# T3 sequence: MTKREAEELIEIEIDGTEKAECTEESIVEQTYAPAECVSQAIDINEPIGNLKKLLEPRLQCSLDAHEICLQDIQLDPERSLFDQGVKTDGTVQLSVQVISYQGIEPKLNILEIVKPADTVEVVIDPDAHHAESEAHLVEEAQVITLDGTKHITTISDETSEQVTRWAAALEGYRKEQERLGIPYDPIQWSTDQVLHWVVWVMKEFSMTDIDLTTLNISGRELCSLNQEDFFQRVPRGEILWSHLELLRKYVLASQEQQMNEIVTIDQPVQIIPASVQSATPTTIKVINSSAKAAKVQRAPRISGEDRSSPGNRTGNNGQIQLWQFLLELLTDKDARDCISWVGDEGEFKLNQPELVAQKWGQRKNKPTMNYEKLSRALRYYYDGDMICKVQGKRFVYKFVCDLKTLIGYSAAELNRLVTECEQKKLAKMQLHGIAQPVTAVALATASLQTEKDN
# How it was run: as §1
# [4] = target: T4, ERG (Homo sapiens, UniProt P11308 1-479)
# T4 sequence: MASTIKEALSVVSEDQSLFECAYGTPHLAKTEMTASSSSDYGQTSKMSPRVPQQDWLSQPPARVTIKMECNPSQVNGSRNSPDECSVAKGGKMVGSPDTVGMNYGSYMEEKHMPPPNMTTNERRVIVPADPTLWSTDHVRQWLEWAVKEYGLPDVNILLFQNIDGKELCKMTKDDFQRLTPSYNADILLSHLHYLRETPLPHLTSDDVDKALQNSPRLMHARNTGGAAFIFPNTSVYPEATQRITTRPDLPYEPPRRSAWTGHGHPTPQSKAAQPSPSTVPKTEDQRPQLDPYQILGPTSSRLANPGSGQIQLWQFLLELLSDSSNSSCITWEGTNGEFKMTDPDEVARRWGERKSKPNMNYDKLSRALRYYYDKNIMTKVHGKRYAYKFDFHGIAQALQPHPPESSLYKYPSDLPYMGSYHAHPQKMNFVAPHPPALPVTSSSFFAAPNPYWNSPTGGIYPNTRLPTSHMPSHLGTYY
# How it was run: as §1
# [5] = target: ELF1 (Homo sapiens, UniProt P32519 1-619)
# ELF1, sequence (P32519 whole entry): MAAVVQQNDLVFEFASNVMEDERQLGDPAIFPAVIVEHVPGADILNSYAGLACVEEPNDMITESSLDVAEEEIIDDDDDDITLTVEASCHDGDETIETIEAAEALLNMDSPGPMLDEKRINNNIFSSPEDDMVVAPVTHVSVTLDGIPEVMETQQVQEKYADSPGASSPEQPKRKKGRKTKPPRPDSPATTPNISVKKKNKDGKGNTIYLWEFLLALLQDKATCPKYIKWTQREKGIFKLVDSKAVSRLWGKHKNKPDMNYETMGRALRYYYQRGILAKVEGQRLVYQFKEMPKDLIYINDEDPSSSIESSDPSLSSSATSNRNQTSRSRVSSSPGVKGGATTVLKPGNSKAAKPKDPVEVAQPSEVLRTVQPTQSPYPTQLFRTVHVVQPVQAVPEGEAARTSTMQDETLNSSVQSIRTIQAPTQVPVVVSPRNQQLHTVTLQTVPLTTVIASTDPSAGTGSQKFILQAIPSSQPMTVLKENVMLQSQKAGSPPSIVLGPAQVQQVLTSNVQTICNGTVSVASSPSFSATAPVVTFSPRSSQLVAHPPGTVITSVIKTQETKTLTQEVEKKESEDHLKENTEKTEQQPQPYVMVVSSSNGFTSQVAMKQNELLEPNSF
# How it was run: as §1
# [6] = target: T5, EHF (Homo sapiens, UniProt Q9NZC4 1-300)
# T5 sequence: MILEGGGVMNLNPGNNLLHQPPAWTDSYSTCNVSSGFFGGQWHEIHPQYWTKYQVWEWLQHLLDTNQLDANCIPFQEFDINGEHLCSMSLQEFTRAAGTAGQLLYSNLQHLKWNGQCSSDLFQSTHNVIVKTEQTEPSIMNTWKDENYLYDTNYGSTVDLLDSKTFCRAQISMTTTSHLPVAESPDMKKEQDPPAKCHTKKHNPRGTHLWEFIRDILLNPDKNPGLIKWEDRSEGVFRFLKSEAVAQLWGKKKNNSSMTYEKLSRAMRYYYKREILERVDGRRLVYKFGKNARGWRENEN
# How it was run: as §1
# [7] = target: SPI1 (Homo sapiens, UniProt P17947 1-270)
# How it was run: as §1
# [8] = target: SPIB (Homo sapiens, UniProt Q01892 1-262)
# SPIB, sequence (Q01892 whole entry): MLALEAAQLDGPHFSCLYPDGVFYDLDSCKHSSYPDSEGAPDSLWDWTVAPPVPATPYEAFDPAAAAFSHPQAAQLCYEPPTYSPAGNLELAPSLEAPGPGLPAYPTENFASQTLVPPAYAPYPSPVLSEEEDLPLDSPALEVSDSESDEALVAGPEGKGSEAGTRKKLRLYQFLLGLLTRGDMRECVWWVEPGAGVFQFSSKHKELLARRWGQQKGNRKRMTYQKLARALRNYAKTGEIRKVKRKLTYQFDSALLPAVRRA
# How it was run: as §1
# [9] = target: T6, ELK3 (Homo sapiens, UniProt P41970 1-407)
# T6 sequence: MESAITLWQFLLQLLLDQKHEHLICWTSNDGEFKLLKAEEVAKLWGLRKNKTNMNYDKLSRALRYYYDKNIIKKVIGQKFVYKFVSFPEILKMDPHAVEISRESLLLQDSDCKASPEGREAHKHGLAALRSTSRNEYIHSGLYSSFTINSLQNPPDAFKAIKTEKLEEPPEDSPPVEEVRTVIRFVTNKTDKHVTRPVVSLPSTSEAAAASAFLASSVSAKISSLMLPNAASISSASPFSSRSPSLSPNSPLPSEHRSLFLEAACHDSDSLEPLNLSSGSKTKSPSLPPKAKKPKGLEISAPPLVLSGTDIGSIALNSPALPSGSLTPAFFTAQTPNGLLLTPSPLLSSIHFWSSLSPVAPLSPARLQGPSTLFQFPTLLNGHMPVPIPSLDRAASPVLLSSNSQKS
# How it was run: as §1
Sequence,binding signal [1],binding signal [2],binding signal [3],binding signal [4],binding signal [5],binding signal [6],binding signal [7],binding signal [8],binding signal [9]
CACGCT,"1.42 fold enrichment (6-mer frequency, TF over GST control)","1.36 fold enrichment (6-mer frequency, TF over GST control)","1.36 fold enrichment (6-mer frequency, TF over GST control)","1.4 fold enrichment (6-mer frequency, TF over GST control)","1.34 fold enrichment (6-mer frequency, TF over GST control)","1.44 fold enrichment (6-mer frequency, TF over GST control)","1.33 fold enrichment (6-mer frequency, TF over GST control)","1.37 fold enrichment (6-mer frequency, TF over GST control)","1.35 fold enrichment (6-mer frequency, TF over GST control)"
AGATCC,"1.05 fold enrichment (6-mer frequency, TF over GST control)","1.12 fold enrichment (6-mer frequency, TF over GST control)","1.09 fold enrichment (6-mer frequency, TF over GST control)","1.15 fold enrichment (6-mer frequency, TF over GST control)","1.1 fold enrichment (6-mer frequency, TF over GST control)","1.12 fold enrichment (6-mer frequency, TF over GST control)","1.03 fold enrichment (6-mer frequency, TF over GST control)","1.18 fold enrichment (6-mer frequency, TF over GST control)","1.1 fold enrichment (6-mer frequency, TF over GST control)"
GTCTCA,"1.34 fold enrichment (6-mer frequency, TF over GST control)","1.32 fold enrichment (6-mer frequency, TF over GST control)","1.35 fold enrichment (6-mer frequency, TF over GST control)","1.36 fold enrichment (6-mer frequency, TF over GST control)","1.41 fold enrichment (6-mer frequency, TF over GST control)","1.32 fold enrichment (6-mer frequency, TF over GST control)","1.39 fold enrichment (6-mer frequency, TF over GST control)","1.41 fold enrichment (6-mer frequency, TF over GST control)","1.32 fold enrichment (6-mer frequency, TF over GST control)"
TTCGAA,"1.14 fold enrichment (6-mer frequency, TF over GST control)","1.2 fold enrichment (6-mer frequency, TF over GST control)","1.19 fold enrichment (6-mer frequency, TF over GST control)","1.19 fold enrichment (6-mer frequency, TF over GST control)","1.28 fold enrichment (6-mer frequency, TF over GST control)","1.12 fold enrichment (6-mer frequency, TF over GST control)","1.14 fold enrichment (6-mer frequency, TF over GST control)","1.12 fold enrichment (6-mer frequency, TF over GST control)","1.33 fold enrichment (6-mer frequency, TF over GST control)"
AATTGC,"1.44 fold enrichment (6-mer frequency, TF over GST control)","1.42 fold enrichment (6-mer frequency, TF over GST control)","1.44 fold enrichment (6-mer frequency, TF over GST control)","1.3 fold enrichment (6-mer frequency, TF over GST control)","1.34 fold enrichment (6-mer frequency, TF over GST control)","1.38 fold enrichment (6-mer frequency, TF over GST control)","1.43 fold enrichment (6-mer frequency, TF over GST control)","1.29 fold enrichment (6-mer frequency, TF over GST control)","1.46 fold enrichment (6-mer frequency, TF over GST control)"
CATACT,"1.34 fold enrichment (6-mer frequency, TF over GST control)","1.29 fold enrichment (6-mer frequency, TF over GST control)","1.36 fold enrichment (6-mer frequency, TF over GST control)","1.27 fold enrichment (6-mer frequency, TF over GST control)","1.34 fold enrichment (6-mer frequency, TF over GST control)","1.31 fold enrichment (6-mer frequency, TF over GST control)","1.33 fold enrichment (6-mer frequency, TF over GST control)","1.29 fold enrichment (6-mer frequency, TF over GST control)","1.29 fold enrichment (6-mer frequency, TF over GST control)"
TCTTAA,"1.18 fold enrichment (6-mer frequency, TF over GST control)","1.13 fold enrichment (6-mer frequency, TF over GST control)","1.16 fold enrichment (6-mer frequency, TF over GST control)","1.21 fold enrichment (6-mer frequency, TF over GST control)","1.23 fold enrichment (6-mer frequency, TF over GST control)","1.09 fold enrichment (6-mer frequency, TF over GST control)","1.23 fold enrichment (6-mer frequency, TF over GST control)","1.23 fold enrichment (6-mer frequency, TF over GST control)","1.23 fold enrichment (6-mer frequency, TF over GST control)"
